From PubChem BioAssay (NCATS)
Inconclusive results are not listed. Active and inactive are the calls of the source. Calls come from the whole dose curve; as a rule, active = well fitted curve in the direction sought with a large enough effect; inconclusive = small, poorly fitted or top-dose-only effect, or another doubt; inactive = no such curve, though single readings can be large; an effect the other way counts as inactive or inconclusive.

Columns and labels:
[1] = target: Rap guanine nucleotide exchange factor 3 (Homo sapiens) (UniProt O95398); assay: Confirmatory qHTS for antagonist of cAMP-regulated guanine nucleotide exchange factor 3 (EPAC1) (AID 1645880); note: nearly all actives have a fitted effect of over 55% in size
Chain of Rap guanine nucleotide exchange factor 3 (Homo sapiens) (O95398 whole entry, looked up): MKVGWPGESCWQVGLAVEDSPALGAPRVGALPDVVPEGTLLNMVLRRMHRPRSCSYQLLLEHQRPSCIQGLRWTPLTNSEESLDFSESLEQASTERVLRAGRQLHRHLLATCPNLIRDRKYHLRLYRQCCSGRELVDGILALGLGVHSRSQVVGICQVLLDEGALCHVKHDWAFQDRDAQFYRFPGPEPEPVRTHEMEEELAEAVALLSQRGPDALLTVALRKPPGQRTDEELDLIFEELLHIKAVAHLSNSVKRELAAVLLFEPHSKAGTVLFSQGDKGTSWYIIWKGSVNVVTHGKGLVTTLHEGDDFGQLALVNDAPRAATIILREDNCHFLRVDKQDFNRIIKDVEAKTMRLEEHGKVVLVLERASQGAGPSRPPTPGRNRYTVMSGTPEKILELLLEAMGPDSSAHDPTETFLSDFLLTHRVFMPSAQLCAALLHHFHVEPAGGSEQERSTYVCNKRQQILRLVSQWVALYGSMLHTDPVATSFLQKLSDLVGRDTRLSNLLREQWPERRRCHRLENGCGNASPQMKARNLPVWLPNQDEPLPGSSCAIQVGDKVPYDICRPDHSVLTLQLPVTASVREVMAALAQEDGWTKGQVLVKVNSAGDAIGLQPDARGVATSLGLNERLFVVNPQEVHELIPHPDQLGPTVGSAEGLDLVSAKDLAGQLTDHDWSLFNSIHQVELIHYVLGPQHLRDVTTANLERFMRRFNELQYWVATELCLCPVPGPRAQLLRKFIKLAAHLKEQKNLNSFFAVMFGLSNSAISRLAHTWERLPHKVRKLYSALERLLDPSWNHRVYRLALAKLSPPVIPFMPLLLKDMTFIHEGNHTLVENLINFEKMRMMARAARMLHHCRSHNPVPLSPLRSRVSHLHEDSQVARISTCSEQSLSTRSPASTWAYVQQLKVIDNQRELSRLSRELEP
Method in brief: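 Nucleotide exchange uses 100 nM EPAC1, 250 nM RAP1B-BODIPY-GDP and 50 uM GDP, with compounds in a concentration-titration series. After 5 min at room temperature, fluorescence (480 nm ex/540 nm em) is read every 5 min for 30 min. Data are normalized to control ATA and DMSO.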

[2] = target: Rap guanine nucleotide exchange factor 3 (Homo sapiens) (UniProt O95398); assay: Confirmatory qHTS for agonist of cAMP-regulated guanine nucleotide exchange factor 3 (EPAC1) (AID 1645881); note: nearly all actives have a fitted effect of over 75% in size; note: potency is the fitted concentration of half-maximal effect
[3] = target: Rap guanine nucleotide exchange factor 4 (Homo sapiens) (UniProt Q8WZA2); assay: Confirmatory qHTS for agonist of cAMP-regulated guanine nucleotide exchange factor 4 (EPAC2) (AID 1645884);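 note: nucleotide exchange releases bodipy-GDP from Rap1 and this lowers its fluorescence; nearly all actives have a fitted effect of over 65% in size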; note: potency is the fitted concentration of half-maximal effect
Chain of Rap guanine nucleotide exchange factor 4 (Homo sapiens) (Q8WZA2 whole entry, looked up): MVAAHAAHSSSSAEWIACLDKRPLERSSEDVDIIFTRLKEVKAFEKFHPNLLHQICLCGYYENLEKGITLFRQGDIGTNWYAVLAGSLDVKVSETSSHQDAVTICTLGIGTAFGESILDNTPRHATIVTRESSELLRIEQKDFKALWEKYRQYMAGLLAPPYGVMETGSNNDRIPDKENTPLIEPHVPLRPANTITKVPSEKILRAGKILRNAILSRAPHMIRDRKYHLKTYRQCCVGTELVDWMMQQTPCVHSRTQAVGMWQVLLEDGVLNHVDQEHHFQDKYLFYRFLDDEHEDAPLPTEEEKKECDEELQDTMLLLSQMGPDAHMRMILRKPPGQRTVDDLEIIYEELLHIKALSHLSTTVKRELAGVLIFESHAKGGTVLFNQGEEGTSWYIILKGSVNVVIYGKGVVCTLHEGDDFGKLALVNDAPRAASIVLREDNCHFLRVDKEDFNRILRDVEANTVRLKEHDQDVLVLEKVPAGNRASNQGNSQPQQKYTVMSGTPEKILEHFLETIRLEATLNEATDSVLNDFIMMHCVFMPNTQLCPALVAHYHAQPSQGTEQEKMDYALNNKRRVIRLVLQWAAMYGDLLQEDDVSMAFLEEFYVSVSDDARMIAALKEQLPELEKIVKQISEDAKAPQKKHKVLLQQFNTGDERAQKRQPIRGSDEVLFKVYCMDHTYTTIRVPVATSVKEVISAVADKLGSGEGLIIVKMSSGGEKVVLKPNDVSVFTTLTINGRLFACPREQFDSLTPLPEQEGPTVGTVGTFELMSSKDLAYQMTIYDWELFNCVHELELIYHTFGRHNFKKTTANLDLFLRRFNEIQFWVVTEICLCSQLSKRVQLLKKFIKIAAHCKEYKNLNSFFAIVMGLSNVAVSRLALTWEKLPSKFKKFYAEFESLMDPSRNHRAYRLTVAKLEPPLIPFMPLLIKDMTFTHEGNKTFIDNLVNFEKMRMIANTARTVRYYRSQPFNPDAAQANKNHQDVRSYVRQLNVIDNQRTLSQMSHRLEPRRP

[4] = target: Rap guanine nucleotide exchange factor 4 (Homo sapiens) (UniProt Q8WZA2); assay: Confirmatory qHTS for antagonist of cAMP-regulated guanine nucleotide exchange factor 4 (EPAC2) (AID 1645885); note: nearly all actives have a fitted effect of over 25% in size; note: potency is the fitted concentration of half-maximal effect
[5] = target: Rap guanine nucleotide exchange factor 3 (Homo sapiens) (UniProt O95398); assay: Counterscreen qHTS for agonist of cAMP-regulated guanine nucleotide exchange factor 3 (EPAC1) (AID 1645889); note: nearly all actives have a fitted effect of over 40% in size
Method in brief: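 Rap1B–BODIPY-GDP (250 nM) with 50 uM GDP; compounds pin-transferred to 9.74 nM–152 uM final (activator) or from 7.32 nM upwards (inhibitor). Fluorescence Ex/Em 480/540 nm read at 5 and 30 min, then after adding cAMP or buffer, at room temperature.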

[6] = target: Glutathione peroxidase 1 (Homo sapiens) (UniProt P07203); assay: Primary qHTS Assay for Inhibitors of Recombinant Selenoprotein Glutathione Peroxidase 1 (GPX1) (AID 1845191); note: nearly all actives have a fitted effect of over 65% in size
Chain of Glutathione peroxidase 1 (Homo sapiens) (P07203 whole entry, looked up): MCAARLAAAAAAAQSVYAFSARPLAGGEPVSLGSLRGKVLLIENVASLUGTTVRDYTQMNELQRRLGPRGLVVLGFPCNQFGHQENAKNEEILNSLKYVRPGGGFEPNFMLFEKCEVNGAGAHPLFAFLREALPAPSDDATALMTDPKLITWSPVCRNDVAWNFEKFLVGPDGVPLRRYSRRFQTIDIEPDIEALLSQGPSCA
Method in brief: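 GR-coupled assay: compounds preincubated 30 min at room temperature with GPX1, then reaction started with CHP; final 10 nM GPX1, 1 mM GSH, 0.5 mM CHP, 0.5 mM NADPH, 100 nM GR, 0.01% BSA, pH 7.5 Tris buffer. NADPH fluorescence (340/450 nm) read at 0 and 15 min.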

[7] = target: Cytochrome P450 3A4 (Homo sapiens) (UniProt P08684); assay: qHTS Assay for Inhibitors and Substrates of Cytochrome P450 3A4 (AID 884); note: series mostly up to about 57 µM; nearly all actives have a fitted effect of over 50% in size
Chain of Cytochrome P450 3A4 (Homo sapiens) (P08684 whole entry, looked up): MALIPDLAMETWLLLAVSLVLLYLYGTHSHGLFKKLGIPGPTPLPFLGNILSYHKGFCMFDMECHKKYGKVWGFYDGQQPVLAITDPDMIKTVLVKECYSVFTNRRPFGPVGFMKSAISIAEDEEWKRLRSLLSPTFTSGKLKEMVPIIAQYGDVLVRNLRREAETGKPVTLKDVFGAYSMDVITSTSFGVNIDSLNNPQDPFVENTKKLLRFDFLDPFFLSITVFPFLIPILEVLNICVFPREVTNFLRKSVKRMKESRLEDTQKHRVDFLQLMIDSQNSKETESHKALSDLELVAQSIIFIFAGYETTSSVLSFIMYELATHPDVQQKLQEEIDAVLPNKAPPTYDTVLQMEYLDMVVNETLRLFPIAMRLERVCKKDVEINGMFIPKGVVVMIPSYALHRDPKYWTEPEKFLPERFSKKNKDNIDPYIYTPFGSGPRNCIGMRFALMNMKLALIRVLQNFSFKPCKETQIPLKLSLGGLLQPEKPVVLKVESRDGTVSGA
Method in brief: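 20 nM human CYP3A4 with 25 uM Luciferin-PPXE (at KM) in 200 mM KPO4, preincubated 10 min with compound; NADPH regeneration started a 60 min RT reaction. Luciferin detected by luminescence, normalized to 57 uM ketoconazole as full inhibition.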

[8] = Confirmation and Secondary Assay for Modulators of Hemoglobin Beta Chain Splicing at IVS2 654 locus (AID 910);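 note: HeLa cells stably carrying EGFP split by mutant beta-globin IVS2-654 intron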
Method in brief: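 HeLa cells stably expressing EGFP interrupted by β-globin IVS2-654 intron, seeded overnight in Opti-MEM/2% FCS, then treated 2 days at 37 °C. Restored splicing read as total peak GFP intensity per well by laser scanning cytometry (488 nm excitation, 500–520 nm emission); 500 nM antisense PNA as control.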

[9] = Confirmation and Secondary Assay for Modulators of Hemoglobin Beta Chain Splicing at IVS2 705 locus (AID 930);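 note: HeLa cells stably expressing the EGFP-705 splicing reporter; series mostly up to about 46 µM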
Method in brief: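 Restored EGFP fluorescence after 2-day compound exposure reports splicing correction in IVS2-705 EGFP reporter HeLa cells; positive control was 500 nM splice-blocking PNA oligo. Signal measured as well total peak GFP intensity (488 nm excitation).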

[10] = target: Ubiquitin carboxyl-terminal hydrolase 1 (Homo sapiens) (UniProt O94782); assay: Inhibitors of USP1/UAF1: Pilot qHTS (AID 504865);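 note: rhodamine fluorescence freed from ubiquitin-rhodamine substrate followed over time; top concentration of the series differs between compounds; nearly all actives have a fitted effect of over 35% in size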
Chain of Ubiquitin carboxyl-terminal hydrolase 1 (Homo sapiens) (O94782 whole entry, looked up): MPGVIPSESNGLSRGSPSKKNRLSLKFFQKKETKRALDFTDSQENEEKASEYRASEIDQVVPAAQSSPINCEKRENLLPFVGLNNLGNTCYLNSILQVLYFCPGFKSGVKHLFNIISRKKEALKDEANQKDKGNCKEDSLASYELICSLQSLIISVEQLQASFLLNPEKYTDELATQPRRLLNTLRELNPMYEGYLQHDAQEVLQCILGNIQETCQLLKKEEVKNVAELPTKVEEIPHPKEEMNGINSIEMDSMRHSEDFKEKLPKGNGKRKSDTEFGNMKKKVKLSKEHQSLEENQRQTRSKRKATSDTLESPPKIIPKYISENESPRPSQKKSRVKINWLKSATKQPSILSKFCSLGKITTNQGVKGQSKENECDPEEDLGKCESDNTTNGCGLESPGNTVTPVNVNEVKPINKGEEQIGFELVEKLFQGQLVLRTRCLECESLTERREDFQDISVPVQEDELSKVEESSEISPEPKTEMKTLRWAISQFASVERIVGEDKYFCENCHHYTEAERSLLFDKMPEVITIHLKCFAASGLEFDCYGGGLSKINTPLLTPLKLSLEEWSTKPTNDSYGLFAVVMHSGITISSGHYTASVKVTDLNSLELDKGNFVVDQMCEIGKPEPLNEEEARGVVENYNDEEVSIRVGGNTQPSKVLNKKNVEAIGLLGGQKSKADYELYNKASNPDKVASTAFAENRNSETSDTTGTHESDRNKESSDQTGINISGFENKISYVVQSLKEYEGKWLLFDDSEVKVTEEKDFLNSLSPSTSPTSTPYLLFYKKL
Method in brief: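 In 50mM HEPES pH 7.8 containing 0.5mM EDTA, 1mM TCEP, 0.1 mg/ml BSA and 0.01% Tween-20, 1nM USP1/UAF1 is exposed to compound for 15 min, then Ub-Rho (150nM final) is added and fluorescence is read over time.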

Measured: Potency

Nc1c(C(=O)c2ccccc2)sc2nsc(SCCN3CCOCC3)c12
inactive: [1] | [2] | [3] | [4] | [5]

CCN(CC)c1ccc2cc(-c3nnc(Nc4ccc(C)cc4)s3)c(=O)oc2c1
active: [2] 112 µM | [3] 35.5 µM | [4] 5.36 µM

COc1c/c(=C2\C=c3ccccc3=N2)[nH]/c1=C/c1[nH]c(C)cc1C
inactive: [6]

O=C(O)c1cc2cc(Cl)ccc2[nH]1
inactive: [7] | [8] | [9] | [10]

CSCCC(NS(=O)(=O)c1ccc2c(c1)oc(=O)n2C)C(=O)NC1CCCc2ccccc21 (stereo not drawn)
inactive: [1] | [2] | [3] | [4] | [5]
